Source: PubChem (Sanford-Burnham Center for Chemical Genomics)
TIM10 inh – inhibits growth of TIM10 yeast strain; S. cerevisiae TIM10 strain growth, BacTiter-Glo luminescence, 24 h; inhibition, % at 10 µM; AID 463195; actives 1.4% (n = 330,000);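 active = inhibition of 40% or more at the single tested concentration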;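 also: wild-type TIM10 isogenic control strain grown at permissive 25 °C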
NALP1 yeast inh – blocks the NALP1 inflammasome reconstituted in yeast; S. cerevisiae NALP1/ASC/caspase-1 growth, X-gal OD620, 72 h; actives 0.61% (n = 280,000); inhibition, % at 10 µM; in the data active = inhibition mostly above about 24%, no sharp cut-off; inactive = mostly below about 32%
tim10-1 inh – growth inhibitors of tim10-1 mutant yeast; S. cerevisiae tim10-1 ts strain growth, BacTiter-Glo, 24 h; inhibition, % at 20 µM; actives 2.2% (n = 330,000); AID 463190;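 active = inhibition of at least 40%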;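 also: mutant grown at 25 °C; 0% = DMSO wells with yeast and 100% = wells holding no yeast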
tim23-1 inh – tim23-1 yeast growth inhibition; AID 463212; actives 1.3% (n = 330,000); inhibition, % at 20 µM; S. cerevisiae tim23-1 growth, BacTiter-Glo luminescence, 24 h;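 active = growth inhibition of the mutant yeast at or above 50%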;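 also: temperature-sensitive mutant grown at 25 °C; plate controls were DMSO-treated mutant yeast for no effect and medium wells lacking yeast for full effect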
NALP3 yeast inh – blocks the NALP3 inflammasome reconstituted in yeast; actives 0.39% (n = 330,000); inhibition, % at 10 µM; Yeast reconstituted NLRP3/ASC/caspase-1, beta-gal luminescence, 24 h;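 active = inhibition of 50% or more; inactive = inhibition below 50%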;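 also: plate controls were induced DMSO wells for no effect and uninduced yeast grown without galactose for full effect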
tim10-1 confirm – tim10-1 yeast growth inhibition, confirmed; inhibition, % at 20 µM; AID 463213; S. cerevisiae tim10-1 ts strain growth, BacTiter-Glo, 24 h; actives 56% (n = 7,400); shares compounds with tim10-1 inh;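 active = inhibition of yeast growth at or above a set limit in either of two repeat tests at 20 µM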;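 also: tim10-1 mutant grown at permissive 25 °C to find synthetic lethal compounds; 0% = DMSO yeast wells and 100% = medium wells without yeast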
tim10 confirm – confirmation of TIM10 yeast growth inhibitors; shares compounds with TIM10 inh; S. cerevisiae tim10 strain growth, BacTiter-Glo luminescence, 24 h; inhibition, % at 10 µM; actives 63% (n = 4,600); AID 463215;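 active = inhibition of yeast growth at or above a set limit in either of two replicates at 10 µM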;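 also: this counterscreen used the strain with wild-type TIM10; 0% = yeast with DMSO and 100% = medium wells lacking yeast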
tim23-1 confirm – confirmation of tim23-1 mutant yeast growth inhibitors; S. cerevisiae tim23-1 growth, BacTiter-Glo luminescence, 24 h; inhibition, % at 20 µM; AID 463218; shares compounds with tim23-1 inh; actives 83% (n = 4,400);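 active = inhibition above about 39% in either of two replicate wells at 20 µM, limit read from the data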;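 also: temperature-sensitive tim23-1 mutant grown at 25 °C; 0% = DMSO wells with yeast and 100% = medium wells without yeast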
Numbers without * were called inactive; / = no result given. Most compounds without a hit are left out; they make up all but 4.1% or so of the library.

SMILES | TIM10 inh | NALP1 yeast inh | tim10-1 inh | tim23-1 inh | NALP3 yeast inh | tim10-1 confirm | tim23-1 confirm | others
O=c1/c(=C/c2cccc3ccccc23)sc2ncnn12 | 16.0 | -7.3 | 46.2* | 68.7* | 3.1 | 18.9 | 73.6*
Clc1ccc(CSc2nncn2-c2ccc3c(c2)OCCO3)cc1 | 22.4 | 5.8 | 40.6* | 52.3* | 27.6 | 33.0* | 47.4*
O=C(C[n+]1ccc(-c2nnc3n2CCC3)cc1)c1ccc(Cl)c(Cl)c1 | 8.2 | 1.3 | 6.2 | -0.2 | 19.8 | / | /
Cc1cc(C)n(CC(O)Cn2c3ccc(Cl)cc3c3cc(Cl)ccc32)c(=O)n1 (stereo unspecified) | 61.0* | 18.6 | 56.8* | 54.4* | 8.0 | 53.8* | 46.7* | tim10 confirm=56.5*
COc1ccccc1C(=O)NCCCCNC(=O)c1ccccc1OC | 13.8 | / | 10.4 | 21.7 | -2.0 | / | /
Oc1c(N=Nc2ccccn2)ccc2ccccc12 | 41.5* | 7.9 | 72.1* | 52.8* | 19.6 | 53.2* | 75.6* | tim10 confirm=46.0*
O=C(COC(=O)CC1CCCCC1)Nc1c(Cl)cccc1Cl | -1.4 | / | 4.8 | 13.9 | 11.9 | / | /
Brc1ccccc1/C=N/Nc1ccc2ccccc2n1 | 29.2 | -0.6 | 32.6 | 26.2 | 15.4 | / | /
O=[N+]([O-])c1ccc(C2=NN(CCO)C(=Nc3ccc(OC(F)(F)F)cc3)SC2)cc1 | 44.8* | -3.0 | 44.7* | 47.7 | 22.7 | 14.9 | / | tim10 confirm=32.1*
O=C(Sc1cccc2cccnc12)c1ccc(F)cc1 | 55.5* | -13.8 | 76.1* | 79.9* | 43.1 | 66.6* | 70.8* | tim10 confirm=58.5*
Fc1ccccc1-c1cc2ncccc2cn1 | 8.2 | / | -1.9 | 5.8 | 20.4 | / | /
O=C(Nc1ccc2c(c1)OCO2)N1CCN(c2ncc(C(F)(F)F)cc2Cl)CC1 | 7.3 | -31.0 | 5.6 | 11.8 | -8.7 | / | /
CCCC(=O)Nc1nc(C)c(-c2csc(Nc3ccccc3C)n2)s1 | 5.3 | -3.7 | 11.4 | 9.1 | 16.1 | / | /
O=C(NC(=S)Nc1cccc(Cl)c1Cl)C1CC1 | 41.1* | 17.8 | 43.4* | 51.5* | 20.5 | 15.9 | 32.1 | tim10 confirm=23.9
O=Cc1ccc(Sc2nnc(-c3ccccc3)o2)c([N+](=O)[O-])c1 | 42.4* | 4.1 | 47.7* | 55.0* | 23.2 | 35.3* | 58.0* | tim10 confirm=18.3
N#Cc1nc(-c2cccs2)oc1NCc1ccccc1 | 17.3 | 11.1 | 28.9 | 42.3 | 17.5 | / | /
COc1ccc(-c2coc3cc(O)cc(O)c3c2=O)cc1 | 23.1 | 30.5 | 53.0* | 68.5* | 41.4 | 37.0* | 63.5*
COc1ccccc1NC(=O)CSCc1cc(=O)n2ccsc2n1 | -2.4 | -2.3 | -4.7 | 4.2 | 11.2 | / | /
Cc1cc(OCC(=O)O/N=C(\N)c2ccccc2)cc(C)c1Cl | 36.1 | -9.8 | 63.7* | 72.8* | 4.9 | 49.4* | 80.1*
CN(C)c1ccc(C(=O)/C=C/c2cccnc2)cc1 | 9.2 | -2.9 | 19.3 | 19.4 | 28.6 | / | /
O=C(NCc1csc(-c2cccs2)n1)C1CCCCC1 | 9.2 | 15.5 | 20.0 | 16.4 | 37.6 | / | /
Cc1ccc(Cl)cc1NC1=C/C(=N\S(=O)(=O)c2cccs2)c2ccccc2C1=O | 73.6* | 5.4 | 71.2* | 51.6* | 16.1 | 65.6* | 64.7* | tim10 confirm=68.6*
CC1CCN(S(=O)(=O)c2ccc(NC(=O)c3ccncc3)cc2)CC1 | 18.4 | 8.6 | 37.0 | 30.0 | 18.4 | / | /
Cc1ccc(S(=O)(=O)c2nc(S(C)(=O)=O)sc2N2CCC(O)CC2)cc1 | 1.2 | 26.9 | -3.6 | -8.4 | -10.2 | / | /
N/C(=N\OC(=O)c1ccoc1)c1ccc(Br)cc1 | 70.6* | 1.6 | 59.4* | 80.7* | 4.7 | 53.6* | 84.2* | tim10 confirm=64.0*
SMILES | TIM10 inh | NALP1 yeast inh | tim10-1 inh | tim23-1 inh | NALP3 yeast inh | tim10-1 confirm | tim23-1 confirm | others
CC(C)Cn1c(C(C)C)nc([N+](=O)[O-])c1Sc1ccc(Cl)cn1 | 23.2 | 0.2 | 37.2 | 48.0 | 2.8 | / | /
Cc1ccc(CC(=O)OC(C)C(=O)NC2CCCCC2C)cc1C (stereo unspecified) | 23.2 | / | 33.8 | 34.9 | 2.8 | / | /
COc1ccc(/C=N/NC(=O)c2ccc3c(c2)OCCO3)cc1[N+](=O)[O-] | -9.4 | 14.1 | -20.3 | -4.3 | -2.8 | / | /
Nc1ccc(N=Nc2ccccc2)c2ccccc12 | 65.2* | 5.8 | 49.2* | 80.0* | 34.0 | 38.6* | 12.6 | tim10 confirm=75.4*
Cc1ccc(S(=O)(=O)N2CCCCC2)cc1NC(=O)CNCc1ccco1 | 0.0 | 12.6 | 19.4 | 28.7 | 10.6 | / | /
CCC(C(=O)O/N=C(\N)c1ccc(C)cc1)c1ccccc1 (stereo unspecified) | 64.5* | -14.0 | 68.7* | 54.1* | 0.9 | 60.9* | 67.6* | tim10 confirm=-14.9
O=C(NC(=S)Nc1ccccc1N1CCCC1)c1ccccc1Br | 39.0 | -1.2 | 41.1* | 61.3* | 17.7 | 7.8 | 42.8*
CCC1(c2ccccc2)NC(=O)N(CC(=O)Nc2cc(S(=O)(=O)N3CCCCC3)ccc2OC(C)C)C1=O (stereo unspecified) | 10.2 | / | 24.3 | 21.4 | 17.1 | / | /
Oc1ccc(N=Nc2ccccc2)o1 | 18.0 | 18.7 | 67.0* | 68.1* | 32.4 | 67.0* | 74.6*
c1ccc(-c2nnc(-c3ccccn3)nc2NC2CCCCC2)cc1 | 67.4* | 18.8 | 46.8* | 16.5 | 5.4 | 35.5* | / | tim10 confirm=63.4*
NC(=O)N=Nc1c2[nH]c3ccccc3nc-2c2ccccc12 | 52.5* | -14.9 | 43.8* | 55.8* | 42.2 | 44.7* | 51.9* | tim10 confirm=62.4*
O=C(OCc1csc(Nc2ccccc2)n1)c1ccc(Cl)cc1 | 58.1* | 44.3 | 46.6* | 61.4* | 0.2 | 25.4 | 44.3* | tim10 confirm=41.3*
CCn1c(C)nc2cc(-c3nc4n(n3)Cc3ccccc3-4)ccc21 | 54.3* | -9.1 | 60.4* | 64.9* | 9.8 | 51.0* | 68.1* | tim10 confirm=49.3*
CCOC(=O)CSC1=C(C#N)C(c2ccc(Cl)cc2)CC(=O)N1 (stereo unspecified) | 4.4 | 16.0 | 20.1 | 40.7 | 16.3 | / | /
Nc1ccc2nn(-c3cc([N+](=O)[O-])ccc3O)nc2c1 | 28.3 | 18.0 | 51.3* | 58.3* | 1.7 | 37.8* | 52.8*
Nc1cc(C(=O)N2CCCC2)cc(C(=O)N2CCCC2)c1 | -7.5 | 1.7 | -9.5 | -16.0 | -1.2 | / | /
N/C(=N\OC(=O)c1ccco1)c1ccc(Br)cc1 | 55.8* | 0.5 | 58.2* | 61.6* | 4.6 | 53.7* | 76.2* | tim10 confirm=50.6*
CC1CCCN(C(=O)CSc2nnc3ccccn23)C1 (stereo unspecified) | 5.4 | / | -12.0 | -15.0 | 16.6 | / | /
CCNC(=O)n1cc(-n2cncn2)c(-c2ccccc2)n1 | -3.1 | 17.0 | 8.1 | 6.7 | 4.2 | / | /
O=[N+]([O-])c1cccc(C2NCC(c3ccccc3Cl)c3c2[nH]c2ccccc32)c1 (stereo unspecified) | 62.8* | -2.8 | 58.5* | 58.0* | 2.9 | 51.5* | 76.5* | tim10 confirm=58.1*
